# Laboratory results from PubChem BioAssay (NCI).
# Values joined by “and” are separate entries in the source; they are usually repeats but may differ in a detail not shown here. Equal entries are not always repeated. This is part of a sample that, as a whole, favours compounds with a hit. Of some 83,000 tested, about 20% had one in any assay.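 A percent growth of 40 corresponds to 60% growth inhibition; 0 means no net growth; -100 means all cells died. Active threshold: below 10.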 Active and inactive are the calls of the source.
# Test system: HL-60(TB) leukemia
# Assay: NCI-60 one-dose screen, 48 h (100 = growth as untreated, 0 = no growth, -100 = all killed)
# Details: 10 µM unless noted
row,Structure (SMILES),growth
1,CCN(CC)CCn1c(=N)n(CC(O)c2ccc(Cl)c(Cl)c2)c2ccccc21 (stereo not given),71% (inactive)
2,Cn1c(=O)c2[nH]c(CCCCC(=O)O)nc2n(C)c1=O,60.6% (inactive)
3,O=C(c1ccccc1)C1CCC1,88.2% (inactive)
4,CO/N=C/C=C\C(=O)N/C=C/C[C@H]1/C=C/[C@H](O)/C=C\C=C\c2cccc(O)c2C(=O)O1,23.3% (inactive) and -28.4% (active)
5,OCc1cnccc1NC12CC3CC(CC(C3)C1)C2,85.3% (inactive)
6,Cc1ccncc1NC=O,105% (inactive)
7,NS(=O)(=O)c1ccc(-n2ncc(NC(=O)Nc3ccc(S(=O)(=O)Nc4nccs4)cc3)c2-c2ccccc2)cc1,92.5% (inactive)
8,O=c1c(CNc2ccc(S(=O)(=O)Nc3nccs3)cc2)coc2ccccc12,89.6% (inactive)
9,O=C(CC(c1ccccc1)N1CCOCC1)c1ccccc1 (stereo not given),83.1% (inactive)
10,COc1c(/C(C)=N/N=c2sc(C(C)=O)nn2-c2ccc(Cl)cc2)c(Oc2ccccc2)c(OC)c2occc12,102% (inactive) and 104% (inactive)
11,CCCOC(=O)C1c2cc3c(cc2CC(C)C1C(=O)OCCC)OCO3 (stereo not given),111% (inactive)
12,COC(=O)c1nc(-c2ccc(C)cc2)oc1S(=O)(=O)c1cccc(OC)c1,44.7% (inactive)
13,Oc1ccc(-c2cnc(-c3ccccc3)[nH]2)c(O)c1,101% (inactive)
14,Cn1c2ccccc2c2nn(C(=O)c3ccccc3)c(=O)nc21,110% (inactive)
15,COc1ccc(/C=C/C(=O)O)cc1OC,103% (inactive) and 102% (inactive)
16,CN(C)C(C)(C)CC(C)(C)C,71.8% (inactive)
17,Cc1ccccc1/C=C/C(=O)c1cccc(OCCCOc2cccc(C(=O)/C=C/c3ccccc3C)c2)c1,78.2% [3 µM] (inactive)
18,c1cncc(CNc2ccccc2-c2nnc(Nc3ccc4c(c3)OCCO4)o2)c1,8.71% (active)
19,CCN1C(=O)N(CC)C2C1NN=c1s/c(=C\c3cccc([N+](=O)[O-])c3)c(=O)n12 (stereo not given),-37.1% (active)
20,COc1ccc(NC(=O)CSc2nc3ccc(Cl)cc3c(=O)n2-c2ccccc2C(F)(F)F)c(OC)c1OC,105% (inactive)
21,CCCNC(=O)Oc1ccc(/C(=C(\C)c2ccccc2)c2ccc(OCCN3CCCCC3)cc2)cc1,63.1% (inactive)
22,CCCCCCN(CCCCCC)C(=N)c1ccnc2ccccc12,43.2% (inactive)
23,CCCCCCCC/C=C\CCCCCCCCOc1ccccc1CCOP(=O)(O)OCC[N+](C)(C)C,-23% (active)
24,CCN(CC)S(=O)(=O)c1ccc(OC)c(NC(=O)c2[nH]c(C)c3c2CCCCC3=O)c1,4.18% (active)
25,CC(=O)Cc1nsc(NC(=O)c2cc(-c3cc(Cl)cc(Cl)c3)oc2C)n1,96.5% (inactive)
